Values joined by “and” are separate entries in the source; they are usually repeats but may differ in a detail not shown here. Equal entries are not always repeated. In all, about 360,000 compounds went through this assay and about 5,000 (1.4%) were called active.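 The calls were made as follows: active = inhibition of 50% or more, scaled per plate between neutral and stimulator controls; inactive = the rest.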 This excerpt belongs to a sample that is enriched for actives. A structure can be active in one record and inactive in another.
Assay: blockers of Ca2+-induced mitochondrial swelling – biochemical, isolated mouse mitochondria, absorbance, primary screen (AID 602449);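 also: 0% = DMSO wells given calcium and 100% = 1 mM EGTA wells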
Conditions: 30 min, at 10 µM, stronger effect = higher value

Row | SMILES | inhibition
1 | COc1cc(NC(=O)c2cncc(-c3ccc(C#N)cc3)c2)cc(C(=O)Nc2cccc(C(F)(F)F)c2)c1 | 93.8% (active) and 48.4% (inactive)
2 | Cc1cc(C)c2c(Cn3ccnc3)cc(=O)oc2c1 | -1.5% (inactive)
3 | Cc1cccc(NC(=S)NCCc2ccc(F)cc2)c1C | 0.7% (inactive)
4 | Cc1cccc(C(=O)Nc2ccc(Oc3cnccn3)cc2)c1 | 0.7% (inactive)
5 | CC(=O)Nc1cccc(-c2nc3ccccc3s2)c1C | -0.5% (inactive)
6 | CC(C)(CCl)C(=O)Nc1ccc(Sc2ccc(F)cc2)cc1 | 73.1% (active)
7 | N#CCCN(C(=O)Nc1ccc(Cl)c(Cl)c1)C1CCCCC1 | 20.5% (inactive)
8 | CC(=O)NC(CC(=O)Nc1ccc(S(=O)(=O)N2CCOCC2)cc1)c1ccccc1 (stereo unspecified) | -1.9% (inactive)
9 | CCn1cc(CN2CCC(C(=O)Nc3cccc(-c4cccc(Cl)c4)c3)CC2)cn1 | -0.3% (inactive)
10 | O=C(CCN1C(=O)c2ccccc2C1=O)NNC(=O)c1ccc(Cl)cc1Cl | -0.8% (inactive)
11 | O=C(Nc1ccc(N2C(=O)c3cccc4cccc(c34)C2=O)cc1)c1ccc(N2CCCCC2)c([N+](=O)[O-])c1 | 1.1% (inactive)
12 | FC(F)(F)COc1nc(N2CCCCC2)nc(N2CCNCC2)n1 | 78.3% (active)
13 | O=C1CSC(=S)N1c1ccc(Cl)c(Cl)c1 | 2.2% (inactive)
14 | O=C(Nc1ccccc1)Nc1nc2ccccc2s1 | 96.5% (active)
15 | CCOc1cccc2c1OC1(CCCCC1)N1N=C(c3cccnc3)CC21 (stereo unspecified) | 0.5% (inactive)
16 | O=C(CCC(=O)N1CCN(S(=O)(=O)c2ccc(Cl)cc2)CC1)NCc1cccc(C(F)(F)F)c1 | -2.6% (inactive)
17 | COc1ccc(N2CCN(C(=O)[C@@H](NC(=O)c3cc(OC)cc(OC)c3)C(C)C)CC2)cc1 | 0.3% (inactive)
18 | CC(=O)Nc1ccc(C(=O)OCC(=O)Nc2ccc([N+](=O)[O-])cc2C(F)(F)F)cc1 | 36.6% (inactive)
19 | CCCCC(=O)N(C)c1c(CC)nc2c(OCc3ccc(Cl)cc3Cl)cccn12 | -1.5% (inactive)
20 | O=C(Cn1nc(Cc2cccnc2)c2ccccc2c1=O)NCC1COc2ccccc2O1 (stereo unspecified) | -1.9% (inactive)
21 | CC(NS(=O)(=O)c1ccc(Cl)cc1)C(=O)Nc1ccc2c(c1)OCCO2 (stereo unspecified) | -0.3% (inactive)
22 | COCCCNC(=O)C1CCN(c2ccc(N3CCOCC3)nn2)CC1 | 0.3% (inactive)
23 | COc1ccc(CCC(C)N2CCc3ccccc3C2)cc1 (stereo unspecified) | -0.5% (inactive)
24 | O=C(NC(=S)NC1CCS(=O)(=O)C1)c1cccc([N+](=O)[O-])c1 (stereo unspecified) | -0.7% (inactive)

Row | SMILES | inhibition
25 | COc1cc(C(=O)NCc2ccc3c(c2)cc(C)n3C)cc(OC)c1OC | 1.2% (inactive)
26 | O=C(NCCCN1CCOCC1)c1cc(-c2cccc(O)c2)on1 | -0.1% (inactive)
27 | CCN(c1ccccc1)S(=O)(=O)c1ccc(NC(=O)C(C)(C)C)cc1 | -1.2% (inactive)
28 | COc1ccc(NC(=O)CN(C)C(=O)c2ccc(NC3CC3)c([N+](=O)[O-])c2)cc1 | 0.5% (inactive)
29 | O=C(c1cccc(F)c1)N1CCN(c2ccc([N+](=O)[O-])c3cccnc23)CC1 | 0.3% (inactive)
30 | N#Cc1c(-c2cccs2)nc(SCC(=O)c2ccc(Br)cc2)[nH]c1=O | 53.9% (active)
31 | COc1ccc(Cc2nnc(SCC(=O)Nc3ccc(C)c(C)c3)o2)cc1OC | 0% (inactive)
32 | CC(CNc1ccc([N+](=O)[O-])cc1)NC(=O)c1ccccc1Br (stereo unspecified) | 0% (inactive)
33 | CC/C(O)=C1\C(=O)CC(C)(C)CC1=NCCc1nc2ccccc2[nH]1 | -1.5% (inactive)
34 | CCN1CCC(O)(/C=C/c2ccc(C)cc2)C(C(=O)/C=C/c2ccc(C)cc2)C1 (stereo unspecified) | 58.4% (active)
35 | Cc1cc(S(=O)(=O)N2CCOCC2)ccc1OCC(=O)Nc1cccc(C(F)(F)F)c1 | -0.9% (inactive)
36 | Cc1ccc(CS(=O)(=O)CCC(=O)NC2CC2)cc1 | -1.1% (inactive)
37 | COc1ccc(NC(=O)Nc2ccc3nsnc3c2)cc1 | 87.9% (active)
38 | COC(C[C@H](O)CC(=O)COCc1ccccc1)OC | -0.4% (inactive)
39 | Cc1nn(-c2ccccc2)c2sc(C(=O)N(Cc3ccco3)C(C)C(=O)NC(C)(C)C)cc12 (stereo unspecified) | -3.6% (inactive)
40 | Cn1c(=O)c(C(=O)Nc2ncccn2)c(O)c2ccccc21 | -1.3% (inactive)
41 | CC(C)c1ccccc1OCC(O)CN(CC(O)COc1cccc2ccccc12)C(C)C (stereo unspecified) | 61.5% (active)
42 | CN(C)Cc1ccc(F)cc1Sc1cc(Cl)ccc1Cl | 59% (active)
43 | COc1ccc(C(=O)COC(=O)c2c(C)noc2C)cc1Cl | -2.4% (inactive)
44 | COc1ccc(NC(C)=O)cc1NC(=O)CN1CCN(C2c3ccccc3-c3ccccc32)CC1 | -1.5% (inactive)
45 | C/C(=N\NC(=S)NCc1ccccc1)c1ccc(Cl)cc1 | 3.5% (inactive)
46 | O=C(NCCc1ccc2c(c1)OCCO2)c1cc2ccccc2o1 | 74.2% (active)
47 | O=C(Nc1nc2ccc([N+](=O)[O-])cc2s1)c1ccc(S(=O)(=O)N2CCCc3ccccc32)cc1 | 78.1% (active)
48 | Cc1c(C(=O)NCCN2C(=O)S/C(=C\c3cccs3)C2=O)cccc1[N+](=O)[O-] | 1.1% (inactive)

Row | SMILES | inhibition
49 | COc1ccc(OCCNS(=O)(=O)Cc2ccccc2)cc1 | 0.9% (inactive)
50 | CSCCC(NC(=O)c1ccc(=O)n(C)n1)c1nc2ccccc2[nH]1 (stereo unspecified) | -0.7% (inactive)
51 | Cc1ccc(SCCSc2ncccn2)cc1 | 1.5% (inactive)
52 | COCCn1c(SCC(=O)Nc2cc(OC)ccc2OC)nc2c(c1=O)SC(C)C2 (stereo unspecified) | 1.2% (inactive)
53 | CCCC1CC(C)(C(=O)Cn2[nH]c(=O)ccc2=O)OC1=O (stereo unspecified) | -1.2% (inactive)
54 | Cc1ccc(OCC(=O)N2CCN(S(=O)(=O)c3ccc(Cl)s3)CC2)cc1C | 2.3% (inactive)
55 | CCOC(=O)CNC(=O)CSc1ncccc1-c1nc2ccccc2[nH]1 | 0% (inactive)
56 | Cc1cccc(NC(=S)N(CCN(C)C)C(C)c2ccco2)c1 (stereo unspecified) | -2.1% (inactive)
57 | O=C(NNC1=C(C(=O)C(F)(F)F)CCC1)c1ccncc1 | 0.3% (inactive)
58 | COc1ccc(N(CC(=O)N2CCOCC2)S(=O)(=O)c2ccccc2)cc1Cl | 1.3% (inactive)
59 | CCN(Cc1ccncc1)C(=O)CCc1ccccc1 | 4% (inactive)
60 | Cc1nc2ccccc2cc1OCc1ccc(F)cc1 | 97.1% (active)
61 | Cc1ccc(S(=O)(=O)CCC(=O)Nc2nnc(CC(C)C)s2)cc1 | 0.4% (inactive)
62 | COc1ccc(NC(=O)C(CC(C)C)NC(=O)C2CCC(C)CC2)cc1 (stereo unspecified) | 0.1% (inactive)
63 | O=C(O)c1cc2c(cc1NC(=O)c1c(F)cccc1Cl)OCCCO2 | -1.5% (inactive)
64 | CN(CC(=O)Nc1ccccc1[N+](=O)[O-])Cc1ccc(Br)cc1 | 1.1% (inactive)
65 | CCCCn1c(N)c(N(CC(C)C)C(=O)c2ccc(Br)o2)c(=O)[nH]c1=O | -1.5% (inactive)
66 | CCC(C)NC(=O)N[C@@H](CCSC)C(=O)O (stereo partly specified) | -0.7% (inactive)
67 | c1ccc2c(c1)CSc1sccc1C2=C1CCNCC1 | 94.3% (active)
68 | CC(=O)N1CCC(C(=O)Nc2nc(-c3ccccc3)ns2)CC1 | -2% (inactive)
69 | COc1ccc(/C=C2\CCCC3C2=NN(C(=O)c2scnc2C)C3c2ccc(OC)cc2)cc1 (stereo unspecified) | -3.7% (inactive)
70 | C=CCN(N=Nc1cccc([N+](=O)[O-])c1)c1cccc([N+](=O)[O-])c1 | 2.6% (inactive)
71 | O=C(c1ccc(-c2ccccc2)cc1)C1CCCN(C(=O)c2cncs2)C1 (stereo unspecified) | -1.8% (inactive)
72 | S=C(NCc1cccs1)Nc1ccc(Cl)cc1 | 23.7% (inactive)

Row | SMILES | inhibition
73 | COc1cc(CNCc2cccs2)cc(Br)c1OC | -0.5% (inactive)
74 | O=C1c2ccccc2S(=O)(=O)N1Cc1c(F)cccc1Cl | -0.3% (inactive)
75 | O=C(NC(Nc1nc2ccc([N+](=O)[O-])cc2s1)(C(F)(F)F)C(F)(F)F)c1ccccc1 | 93.7% (active)
76 | CN(Cc1cccs1)C(=O)Cc1c[nH]c2ccccc12 | 0.8% (inactive)
77 | COc1ccc(CNS(=O)(=O)c2cc(-c3cc(C)no3)ccc2C(C)C)cc1 | -0.4% (inactive)
78 | CCCOc1ccc(Cc2c(Cl)nc(SC)nc2NC)cc1 | 95.3% (active)
79 | O=S(=O)(Cc1cc(Cl)nc(-c2cccnc2)n1)c1ccccc1 | 0.8% (inactive)
80 | COc1cc(OC)c(C(=O)NNC(=O)c2ccccc2-n2cccc2)cc1OC | -0.2% (inactive)
81 | Cc1c(NC(=S)NCc2ccc(F)cc2)cccc1[N+](=O)[O-] | 96.5% (active)
82 | O=C(CSc1ccccc1)Nc1nnc(/C=C/c2ccccc2)s1 | 2.2% (inactive)
83 | O=S(=O)(Nc1ccccc1N1CCOCC1)c1ccc(Cl)s1 | -0.7% (inactive)
84 | Cc1nnc(NC(=O)Nc2ccc(Cl)c(Cl)c2)s1 | 88.5% (active)
85 | COC(=O)c1noc(C)c1-c1ccnn1C(=O)c1ccc(Cl)cc1 | 5% (inactive)
86 | CCOC(=O)N1CCN(C(=O)C2CCN(S(=O)(=O)c3cc(Cl)ccc3OCC)CC2)CC1 | -0.2% (inactive)
87 | Cc1cc(C)cc(NC(=O)COC(=O)c2cc(C)oc2C)c1 | 0.5% (inactive)
88 | CCC(C)NC(=O)c1nn(C)c(=O)c2ccccc12 (stereo unspecified) | -0.2% (inactive)
89 | O=S(=O)(NCCCc1ccccc1)c1ccc(Br)cc1 | 13.4% (inactive)
90 | NS(=O)(=O)c1ccc(NC(=S)N2CCCC2)cc1 | -0.2% (inactive)
91 | Fc1ccc2[nH]c3c(N4CCSCC4)ncnc3c2c1 | 80.7% (active)
92 | Cc1ccc2c(=O)cc(C(=O)NCCc3ccc(S(N)(=O)=O)cc3)oc2c1C | -0.4% (inactive)
93 | O=C(COc1ccc(Cl)cc1)Nc1ccc2c(c1)OCO2 | -0.4% (inactive)
94 | O=C(NC(=S)N1CCCCC1c1cccnc1)c1ccccc1 (stereo unspecified) | -1.5% (inactive)
95 | COc1cc(N2CCCC2)c(OC)cc1/C=C(/C#N)c1cccc(Br)c1 | 1.4% (inactive)
96 | Cc1cc(C)c2nc(NC(=O)C3CCCO3)sc2c1 (stereo unspecified) | -9.1% (inactive)

Source: PubChem BioAssay AID602449 (Sanford-Burnham Center for Chemical Genomics, 2012)
